RGS4 inhibitor = inhibitors of human regulator of G protein signaling 4 | Potency, µM (series often up to 114 µM), for the others: top-dose activity change, negative = inhibition, hits mostly inhibitors | 390,000 tested, 0.039% active | Transcreener GDP fluorescence polarization, RGS4-accelerated GTP hydrolysis | AID 504845 | P49798; also: % is scaled to controls: 0 for no effect and ±100 for the full control effect; nearly all actives have a fitted effect of over 75% in size
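MLSMR compounds (23 nl, pin-transferred) preincubated 10 min at room temperature with a 500nM (2x) first reagent, then RGS4 at 900nM (2x) plus Transcreener GDP mix added; fluorescence polarization (620/688 nm) read before and after 90 min at 30 °C.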
GCN5L2 inh = inhibitors of human GCN5L2 histone acetyltransferase; Q92830; 390,000 tested, 0.21% active; Potency, µM (top dose mostly 58.9 µM), for inactives: at the highest dose activity change, negative = inhibition, actives largely listed as inhibitors; GCN5L2 HAT assay, ThioGlo1 CoA-SH fluorescence; also: % is scaled to controls: 0 for no effect and ±100 for the full control effect
Target sequence (Q92830 whole entry, looked up): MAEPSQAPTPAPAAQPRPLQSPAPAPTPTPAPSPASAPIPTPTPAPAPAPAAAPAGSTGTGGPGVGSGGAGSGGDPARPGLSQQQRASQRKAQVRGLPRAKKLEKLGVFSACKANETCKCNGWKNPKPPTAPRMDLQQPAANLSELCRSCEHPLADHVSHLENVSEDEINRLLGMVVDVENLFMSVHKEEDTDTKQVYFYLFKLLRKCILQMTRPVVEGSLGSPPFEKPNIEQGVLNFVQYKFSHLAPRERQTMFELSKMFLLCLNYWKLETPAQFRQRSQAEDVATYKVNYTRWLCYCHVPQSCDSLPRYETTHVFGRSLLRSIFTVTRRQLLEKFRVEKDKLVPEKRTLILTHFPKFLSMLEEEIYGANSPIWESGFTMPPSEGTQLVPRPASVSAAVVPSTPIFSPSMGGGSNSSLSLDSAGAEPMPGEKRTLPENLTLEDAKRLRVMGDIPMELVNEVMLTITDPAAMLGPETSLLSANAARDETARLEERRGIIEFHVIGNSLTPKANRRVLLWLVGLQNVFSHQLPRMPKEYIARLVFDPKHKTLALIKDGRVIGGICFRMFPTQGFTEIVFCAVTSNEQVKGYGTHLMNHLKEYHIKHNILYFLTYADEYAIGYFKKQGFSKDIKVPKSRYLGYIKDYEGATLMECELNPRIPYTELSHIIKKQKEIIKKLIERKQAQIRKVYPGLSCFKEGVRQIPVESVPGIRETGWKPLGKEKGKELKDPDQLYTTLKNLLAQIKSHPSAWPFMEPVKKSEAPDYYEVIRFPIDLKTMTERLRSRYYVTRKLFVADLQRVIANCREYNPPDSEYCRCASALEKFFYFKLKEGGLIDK
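Compounds, pin-transferred from DMSO stocks, meet 20nM GCN5L2 for 15 min before the reaction begins with H3(1-25) peptide (75uM) and acetyl-CoA (70uM). Thiol-reactive ThioGlo1 reports CoA release over 20 min at room temperature.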
GLP1R cytotox = cytotoxicity counter-screen for GLP-1 receptor inverse agonists. 410,000 tested, 0.13% active. HEK293 cAMP-luciferase reporter cells, luminescence, 24 h. Potency, µM (titrated, usually from 38.3 µM), for inactives: at the highest dose activity change, negative = inhibition, most hits filed as inhibitors. AID 624418;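 also: loss of luciferase light is scored as toxicity; % is scaled to controls: 0 for no effect and ±100 for the full control effect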
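A 23 nL compound transfer followed 12 hours of cell culture at 37 deg C; exposure then lasted 24 hr. Luciferase assay detection reagent was dispensed and plates read for luminescence after a 12 min room-temperature wait.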
GLP-1R inv ag = GLP-1 receptor (human) inverse agonism | P43220 | HEK293 GLP-1R CRE-luciferase, luminescence, 24 h; GLP-1R form is constitutively active | Potency, µM (doses to about 38.3 µM), for inactives: at the highest dose activity change, negative = inhibition, usual class: inhibitors | 410,000 tested, 1.6% active | AID 624417; also: % is scaled to controls: 0 for no effect and ±100 for the full control effect; nearly all actives have a fitted effect of over 55% in size
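Inverse agonism was detected as reduced cAMP-driven luciferase luminescence after 24 h compound treatment. The cells were HEK293 clones expressing constitutively active human GLP-1R with the reporter. Reporter-only and GPR119 cell lines served as counterscreen controls.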
PTHR1 ag = activates the human parathyroid hormone receptor PTHR1. Q03431. HEK293 GP2 PTHR1 cells, GloSensor cAMP luminescence, 1 h. Potency, µM (series often up to 115 µM), for inactives: at the highest dose activation, usual class: activators. 410,000 tested, 0.075% active; also: nearly all actives have a fitted effect of over 55% in size
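HEK-293-derived GP2 cells expressing PTHR1 and a GloSensor cAMP reporter, 3,000/well, plated overnight, given luciferin plus IBMX (each 0.5 mM as added) for 1 h at 37 °C, then compound for 1 h at 37 °C. Luminescence was read after 15 min at room temperature.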
GLP1R ag = activates the human GLP-1 receptor; P43220; HEK293 GLP-1R CRE-luciferase, luminescence, 4-6 h; cells express a hypersensitive GLP-1R form; AID 624172; Potency, µM (highest dose often 45.6 µM), for inactives: at the top dose activation, most hits filed as activators; 380,000 tested, 0.007% active; also: % of control where 0% means no effect
Starred values were filed as active, the others as inactive; i = inactive; ? = inconclusive; . = not tested or not shown; ! = a repeat was not active; [ ] = another dose, or the depositor's remark. This is a sample that favours compounds with a hit; in the whole collection about 1.8% have one here. Calls follow the shape of the dose curve; as a rule, active = well fitted curve in the direction sought with a large enough effect; inconclusive = small, poorly fitted or top-dose-only effect, or another doubt; inactive = no such curve, though single readings can be large; an effect the other way counts as inactive or inconclusive. Potency is read from the fitted curve at half-maximal effect.

SMILES	RGS4 inhibitor	GCN5L2 inh	GLP1R cytotox	GLP-1R inv ag	PTHR1 ag	GLP1R ag
CCOC(=O)c1cc(-c2ccccc2)n(-c2cccc(C(=O)Nc3ccc(OCC)cc3)c2)c1C	15%	-10%	4%	5µM*	-7%	.
CCOC(=O)C1Nc2ccccc2C2C(O)C(O)CC12 (stereo not given)	?	.	7.1µM*	17%	-32%	4%
Clc1nccnc1N/N=C/c1ccc(Br)cc1	9%	-10%	2%	-14%	-26%	11%
CC1COC(=O)O1 (stereo not given)	.	49%	.	.	.	.
Cc1ccc2nc(C3CCCN(C(=S)Nc4cccc(C)c4C)C3)[nH]c2c1 (stereo not given)	4%	-3%	11µM*	?	i	-8%
COc1ccccc1CCNC(=O)c1ccc(-c2nc(CSc3ccc(C)cc3)c(C)o2)cc1	7%	-4%	11%	10µM*	-7%	.
Cc1cc(=O)[nH]c(-n2nc(C)c(Oc3ccccc3O)c2C)n1	-11%	-3%	17%	-22%	i	1%
CC(C)CCNC(=O)Nc1cc(C(=O)NCc2cccc(F)c2)ccc1N1CCCC1	-4%	-4%	-15%	-24%	-28%	.
O=C(Nc1ccc(Cl)cc1)/C(=C/c1cccc(O)c1)c1nc2ccccc2s1	1%	-2%	-16%	2.8µM*	-38%	-4%
CC(C)c1ccc(NC(=O)Cn2cc(S(=O)(=O)Cc3cccc(Cl)c3)c3ccccc32)cc1	-1%	-8%	-12%	15%	-6%	.
CC(=O)Oc1ccc(Cl)cc1CN(C(C)=O)C1CCCCC1	23%	.	-8%	8.9µM*	i	6%
O=C(c1ccc(N2C(=O)C3C4CC(C(Br)C4Br)C3C2=O)cc1)N1CCCCC1 (stereo not given)	30%	0.79µM*	-3%	14%	i	1%
CCN(CC)S(=O)(=O)c1ccc(C(=O)NC(=S)N2CCCCC2C)cc1 (stereo not given)	.	.	-3%	-26%	-8%	-3%
Cc1c(O)cnc2nn(-c3ccccc3)c(=N)n12	.	.	3%	52%	-14%	27%
COc1ccccc1OC(C)C(=O)Nc1c(C(=O)c2ccc(Cl)cc2)oc2ccccc12 (stereo not given)	12%	2%	-3%	1%	-22%	-1%
CCOc1ccccc1OCCCC(=O)N(CC)CC(=O)Nc1c(F)cccc1F	-19%	6%	5%	-9%	-13%	13%
CN1CCC(N(C)S(=O)(=O)c2ccc(NC(=O)COc3ccc(F)cc3Cl)cc2)CC1	-9%	-10%	2%	10µM*	i	3%
CSC1=NS(=O)(=O)c2c(C)nn(C)c2S1	?	28µM*	2%	-18%	-60%	0%
CCNC(=S)N/N=C(\C)c1cccc(C(F)(F)F)c1	-9%	-2%	4.5µM*	4.5µM*	-11%	16%
CCOc1ccccc1N(CC(=O)NC1CCCCC1)C(=O)c1nsc(Cl)c1Cl	5%	1%	2%	10µM*	-11%	15%
OCCN1CCN(Cc2cc(Cl)c3cccnc3c2O)CC1	11%	-6%	?	?	-8%	-8%
COc1ccc([C@H]2CC(=O)C[C@@H](CCn3cc(-c4ccccn4)nn3)O2)cc1	.	.	-8%	16%	5%	7%
CC(C)N(C(C)C)S(=O)(=O)c1ccc(N2CCc3ccccc3C2)nc1	-39%	-12%	0%	7.9µM*	-29%	18%
CCOC(=O)[C@]12CCCC=C1N(Cc1ccc(Cl)cc1Cl)C(=O)[C@H](CC(=O)N1CCC(c3ccccc3)CC1)C2	.	.	5%	11%	-17%	-4%
COc1ccc(OCC(=O)Nc2c(C(=O)N(CCN(C)C)Cc3ccco3)oc3ccccc23)cc1	15%	-3%	10%	7.9µM*	?	5%
SMILES	RGS4 inhibitor	GCN5L2 inh	GLP1R cytotox	GLP-1R inv ag	PTHR1 ag	GLP1R ag
COc1ccc(-n2c(-c3ccc(Cl)cc3)cc3c2CC(C)(C)CC3=O)c(OC)c1	1%	-6%	-15%	?	i	.
CCCCC[C@H](C)N1C[C@H](COCc2ccccc2)Oc2cc(N3CC[C@@H](N(C)C)C3)ccc2S1(=O)=O	.	.	?	?	-69%	-3%
NC(=O)c1cc2ccncc2c2ccccc12	-10%	0%	-14%	1µM*	-10%	-6%
Oc1c(C(c2ccccc2)N2CCCCC2)ccc2ccccc12 (stereo not given)	.	.	4%	?	-20%	-1%
CCN(CC)C(=O)c1ccccc1NC(=O)c1cccc(S(=O)(=O)N2CCC(C)CC2)c1	-15%	-7%	2%	-18%	-27%	.
Cc1noc(C)c1-c1nccc(NCc2cccs2)n1	.	-13%	.	.	.	.
O=C(CSc1nc2c(sc3ccccc32)c(=O)n1CCCN1CCCC1)NCc1ccco1	-27%	-2%	?	10µM*	i	8%
CCn1ncc(Br)c1C(=O)Nc1ccc(C(C)C)cc1	10%[56.9 µM]	16%	3%	8.9µM*	-73%	?
Cc1ccc(/C=N/NC(=O)c2ccc(N(C)S(=O)(=O)c3ccccc3)cc2)cc1	12%	-10%	-18%	10µM*	-16%	9%
CCC(C)Sc1cc(-c2nc3ccc(C)cn3c2NCc2ccccc2)ccc1OC (stereo not given)	8%	.	-18%	?	-9%	-6%
CCCN(CCC)Cc1c(C(=O)N/N=C/C(C)=C\c2ccccc2)nnn1-c1nonc1N	-22%	-14%	-14%	2.8µM*	i	3%
Cc1cccc(NC(=O)c2ncn3c2C(=O)N[C@@H](C)C3)c1	.	.	-17%	17%	-36%	-4%
COc1ccc(N2CCN(C(=O)c3cn(CC(C)C)c(=O)c4c3c3ccccc3n4C)CC2)cc1	-11%	-5%	0%	?	-5%	.
CCc1cc(C(=O)Nc2ccc(S(=O)(=O)NC3=NCCCCC3)cc2)sc1C	-22%	?	-5%	?	-8%	5%
COc1cc(OC)c(NC(=O)Nc2cccc(OCc3cc(=O)n4ccccc4n3)c2)cc1Cl	-11%	0%	4%	-7%	-35%	.
O=C(CSc1nnc(-c2cccc(F)c2)c(-c2cccc(F)c2)n1)NC1CCCCC1	8%	-6%	4%	41%	-6%	.
CCc1ccc(CN2CCC(C(=O)Nc3ccc(Oc4ccccc4)nc3)CC2)o1	-1%	-6%	-10%	8.9µM*	-13%	15%

Screening results deposited in PubChem BioAssay by National Center for Advancing Translational Sciences (NCATS).
